High-throughput results (PubChem BioAssay)
NLRP3 yeast inh: inhibitors of NALP3 inflammasome in yeast. Yeast reconstituted NLRP3/ASC/caspase-1, beta-gal luminescence, 24 h. inhibition, % at 10 µM. hit rate 0.39% among 330,000. AID 2825;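 active = inhibition of 50% or more; inactive = inhibition below 50%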;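 note: plate controls were induced DMSO wells for no effect and uninduced yeast grown without galactose for full effect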
Rce1 inh: inhibitors of yeast Ras-converting enzyme; calls only; AID 2563; yeast membranes, quenched prenylated peptide cleavage fluorescence; Q03530; hit rate 0.27% among 290,000;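 active = fall in fluorescence gain of 50% or more versus controls, with final raw signal at or below 3038400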;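 note: plate controls were neutral control wells for no effect and wells lacking membranes for full effect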
V-ATPase pHluor: regulators of yeast V-ATPase proton transport; S. cerevisiae, pHLuorin cytosolic pH fluorescence; response, % at 10 µM; hit rate 0.37% among 350,000; AID 504577; in the data active = response mostly above about 7.3%, no sharp cut-off; inactive = mostly below about 5.4%; note: actives read high
NALP1 inh: blocks the NALP1 inflammasome reconstituted in yeast; hit rate 0.61% among 280,000; inhibition, % at 10 µM; S. cerevisiae NALP1/ASC/caspase-1 growth, X-gal OD620, 72 h; in the data active = inhibition mostly above about 24%, no sharp cut-off; inactive = mostly below about 32%
PERK inhibitor: human PERK inhibition, primary cell-based screen | CHO PERK-DD fusion, SEAP luminescence translation reporter | inhibition, % at 5.6 µM | hit rate 0.17% among 220,000;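 active = inhibition above the mean inhibition of all tested compounds plus 3 SD, set separately per screening campaign, cut at about 2.9% in these data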;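 note: PERK kinase domain activated by AP20187 dimerizer at 100 nM; 0% = DMSO with dimerizer and 100% = rapamycin at 8.4 µM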
CR mimetic SO: lowers age-related superoxide in aged yeast cells; S. cerevisiae aged cells, superoxide DHE fluorescence; stronger effect = lower value; superoxide response (% of plate mean), % at 10 µM; hit rate 0.18% among 330,000; AID 2690;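 active = superoxide response under a set limit, about three screen SD below normal, cut at about 65% in these data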;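 note: yeast aged for seven days with compound at 30 °C before DHE staining; 100% = average MFI of all compound-treated wells on the plate with controls excluded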
An asterisk follows results filed as active; i = inactive; ? = inconclusive; · = no result given; + = active, no number. The list is not random: actives were taken first. Their share in the collection is about 1.6%.

SMILES	NLRP3 yeast inh	Rce1 inh	V-ATPase pHluor	NALP1 inh	PERK inhibitor	CR mimetic SO
Cc1ccc(C(=O)NC2CCN(CC(=O)NCc3cccs3)CC2)cc1	-4	i	-2	9	0	108
CC(OC(=O)C1=COCCO1)C(=O)Nc1ccc(Oc2ccccc2)cc1 (stereo unspecified)	24	i	0	36*	0	97
Cc1ccc(C2N(C)c3ccccc3-c3nc4ccccc4n32)o1 (stereo unspecified)	-9	?	0	4	-1	91
CCOc1ccccc1C(=O)N[C@H](C(=O)Nc1cc(S(=O)(=O)N(C)C)ccc1OC)C(C)C	-3	i	1	24*	1	86
COc1ccc(-c2oc3ccccc3c2C(=O)OCc2ccccc2OC)cc1	11	+	-2	5	·	93
COc1ccc2cc(CN(C)C(=O)CN3C(=O)NC4(CCCC4)C3=O)ccc2c1	·	·	-3	·	·	·
O=C(CN1CCCC1)N/N=C/c1ccc(-c2cccc(Cl)c2)o1	2	i	-3	32*	-1	96
CCOC(=O)C(CC)(CC)C(=O)/C=C/c1ccc(Br)cc1	8	i	2	0	3.2*	91
CC1(C)N=C(SCC(=O)Nc2ccc(Cl)cc2)C(c2ccc(Cl)cc2)=N1	40	i	6	36*	-1	99
Cc1nc(NC(=O)c2ccccc2)sc1-c1cc(C(=O)N2CCOCC2)nn1Cc1ccccc1	·	·	-2	·	·	·
COc1ccc(CNc2ccccc2)cc1Br	19	i	-2	-80	2	96
O=C(O)Cn1cc(CN2CCOCC2)c2ccccc21	17	i	-3	11	·	104
C[C@@H]1CN([C@@H](C)CO)C(=O)CCCn2cc(nn2)CO[C@H]1CN(C)S(=O)(=O)c1cn(C)cn1	·	·	0	·	·	·
Cc1ccc(N=N/C(=C\O)C(=O)c2ccc(Cl)cc2)cc1	8	i	-2	14	0	112
CCN1C(=O)[C@H]2[C@@H](c3ccc(C(F)(F)F)cc3)N[C@]3(CCCN(Cc4ccc(C(F)(F)F)cc4)C3=O)[C@H]2C1=O	·	·	1	·	·	·
OCCN(CCO)c1ccc2ccccc2c1	-5	+	0	-13	1	82
CCOC(=O)CSc1nnc(-c2ccc(Cl)cc2Cl)o1	13	i	4	-6	0	129
COc1ccccc1N1CCN(c2ccc3c(c2)S(=O)(=O)c2cccc(C(=O)NCc4cccc(F)c4)c2C3=O)CC1	·	·	-1	·	·	·
CCCCNC(=O)c1c(O)c2cccc3c2n(c1=O)CCC3	4	i	0	0	-1	78
N/C(Cc1ccc(Cl)cc1)=N\OC(=O)C1CCCCC1	10	i	0	47*	1	115
COC(=O)c1cnc2ccccc2n1	7	i	-2	4	1	95
CCCCCOc1ccc(Br)cc1/C(C)=N/NC1=NCCN1	34	i	-1	83*	-1	93
CS(=O)(=O)Nc1ccc2c(c1)nc1n2CCOC1	7	i	20*	10	0	98
C#CCOCCOCCOCCNc1nc(N2CCN(C(=O)CCCCCCCCCCNC(=O)Cn3cc(CCCCCN)nn3)CC2)nc(N2CCN(C(=O)CCCCCCCCCCNC(=O)Cn3cc(C[C@@H](C)O)nn3)CC2)n1	42	·	8.6*	·	·	101
COC(=O)CCC(=O)NC(=S)Nc1cc(Cl)ccc1Cl	36	·	1	42*	1	88
SMILES	NLRP3 yeast inh	Rce1 inh	V-ATPase pHluor	NALP1 inh	PERK inhibitor	CR mimetic SO
CC(C)NC(=O)N(C)C[C@H]1Oc2ncc(Br)cc2C(=O)N([C@H](C)CO)C[C@@H]1C	·	·	0	·	·	·
O=C1NC(Cc2ccc(O)cc2)c2nc3ccc(F)cc3c(=O)n2-c2cc3ccccc3cc21 (stereo unspecified)	·	·	-2	·	·	·
C[C@@H]1CN([C@@H](C)CO)S(=O)(=O)c2ccc(-c3ccccc3)cc2O[C@@H]1CN(C)Cc1ccccc1C(=O)O	·	·	-1	·	·	·
COc1cc(C)c(S(=O)(=O)N2CCN(C)CC2)cc1C	13	i	-4	17	0	114
COc1ccc(CC(=O)c2ccc(OC)c(OC)c2)cc1	17	i	-3	34	0	89
O=C(CCNC(=O)N1CC(=O)Nc2ccccc21)NCCc1cccc(F)c1	7	+	-3	12	·	128
COC(=O)N(C)C[C@@H]1OCc2cnnn2CCCC(=O)N([C@@H](C)CO)C[C@H]1C	·	·	-2	·	·	·
CCCc1nnc(NC(=O)CCC(=O)N2CCN(S(=O)(=O)c3ccc(F)cc3)CC2)s1	8	i	-1	·	1	94
O=C(O)CC(c1ccccc1)c1ccc2c(c1)OCO2 (stereo unspecified)	·	·	-1	·	·	·
COc1ccc2cc(C#CC3=CC(=O)C[C@H](c4ccc(F)cc4)C3)ccc2c1	·	·	1	·	·	·
COc1ccc2nc(NC(=O)c3ccccc3[N+](=O)[O-])sc2c1	6	i	-2	30*	·	94
Cc1ccc(NC(=O)CSc2nnc(-c3cnccn3)n2-c2ccccc2)cc1	9	i	16*	-17	-1	107
CCc1ccc(NC2=NCC(c3ccccc3)S2)cc1 (stereo unspecified)	24	i	5	35*	-1	103
COCCn1cc(C(=S)N2CCOCC2)c2ccccc21	0	i	4	33*	0	102
COc1ccc(NC(=O)C[C@H]2C(=O)N(C3CCCCC3)C[C@@H]2C)cc1	·	·	-1	·	·	·
COCCn1c(-c2ccc(-c3ccc([N+](=O)[O-])cc3Br)o2)nc2c1c(=O)[nH]c(=O)n2CC(C)C	10	i	-4	22*	0	95
O=C(Nc1ccc(Cl)cn1)Nc1ccc(Cl)cn1	19	i	-3	30*	0	70
Cc1ccccc1NC(=O)COc1coc(CN2CCCc3ccccc32)cc1=O	16	i	3	·	·	96
CC1CC(=O)Nc2ccc([N+](=O)[O-])cc2N1C (stereo unspecified)	-1	i	-7	9	1	98
Cc1sc2nc(CSc3nc4ccccc4s3)[nH]c(=O)c2c1C	5	i	·	36*	0	108
COc1ccc(C2CC(c3ccc4ccccc4c3)=NN2C(=O)CNC2CCCCC2)cc1 (stereo unspecified)	24	+	2	13	0	92
CCn1c(=O)c(-c2cc(=O)[nH][nH]2)c(O)c2ccccc21	19	i	-4	-24	1	81
Nc1ccn([C@@H]2O[C@H](CNS(=O)(=O)c3cc4ccccc4s3)[C@@H](O)[C@H]2O)c(=O)n1	·	·	1	·	·	·
COc1ccc(OCC(=O)c2c(O)c3ccccc3oc2=O)cc1	-2	i	16*	20	1	106
Nc1nc(Cl)nc2c1ncn2[C@@H]1O[C@H](CO)[C@@H](O)[C@H]1O	-7	i	2	11	5.6*	107
CCOC(=O)c1ccc(S(=O)(=O)N2CCC(C(=O)NCC3COc4ccccc4O3)CC2)cc1 (stereo unspecified)	·	·	-1	·	·	·
COc1ccc(CCNCc2ccc(OCc3ccccc3)cc2)cc1	47	i	0	45*	·	105
